Consider 40 molecules from PubChem BioAssay (NCATS).

Calls of active or inactive are those of the source. The rule behind the calls is not given here. A value given as a limit tells only on which side of the number the result lay.
Potency is the fitted concentration of half-maximal effect.

The subject of this test is HIV-1 nucleocapsid protein NCp7 (binding to TG oligonucleotide). Briefly: HIV Nucleocapsid (AID 346).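 Note: potency is for inhibitors that block NC binding and lower polarization.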 The settings on record: HIV-1 NC / fluorescein-TGTGTGTG probe, fluorescence polarization. The essentials:
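10 nM TG4xF probe with 100 nM nucleocapsid protein in high-salt Hepes pH 7.5 (250mM NaCl) containing 1uM ZnCl2 and reducing agents. Compound inhibition of binding was read as fluorescein polarization after 1 hr at room temperature.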
Regarding `COc1ccc2[nH]cc(CCNc3cc(-c4ccccc4CN(C)C)ncn3)c2c1`, the Potency is > 20 µM (inactive).

Turning to `COc1ccccc1CN1CC[C@@]2(CCCN(C(=O)c3ccco3)C2)C1`, the Potency was > 20 µM (inactive). The result for `Cc1cnc(CNc2ccnc(-c3ccccc3Cl)n2)cn1` reads > 20 µM (inactive). The same measure for `CN(C)c1ncc2nc(-c3cccs3)c(=O)n(C)c2n1`: > 4 µM (inactive). The same measure for `Cn1c(=O)c(CCc2ccccc2)nc2cnc(Nc3ccccc3)nc21`: > 20 µM (inactive); for `Cc1cnc(CNc2ncncc2-c2ccc(C(=O)N(C)C)cc2)cn1`: > 20 µM (inactive).

As for `CNc1nc(-c2ccccc2Cl)nc2ccccc12`, the Potency is > 20 µM (inactive). Regarding `Cc1noc(C)c1-c1nc(NC2CC2)c2ccccc2n1`, the Potency is > 20 µM (inactive). On to `COc1ccc(-c2nc3cnc(Nc4cccc(OC)c4)nc3n(CCC#N)c2=O)cc1`, for which the Potency is > 20 µM (inactive).

With `CS(=O)(=O)Nc1cccc(-c2nc(N3CCOCC3)c3ccccc3n2)c1`, the Potency is > 20 µM (inactive).

Regarding `Cc1ccccc1-c1cncnc1NCc1ccccc1`, the Potency was > 20 µM (inactive). The same measure for `Cc1noc(C)c1-c1cncnc1NC1CC1`: > 20 µM (inactive). The same measure for `COCC(=O)N1CCC2(CC1)CCN(c1ccc(-c3ccccc3)cc1)CC2`: > 20 µM (inactive). The result for `COc1cccc(Cn2c(=O)c(C)nc3cnc(Oc4cccc(Cl)c4)nc32)c1` reads > 20 µM (inactive); that for `FC(F)(F)c1ccccc1-c1nccc(N2CCNCC2)n1`, > 20 µM (inactive).

As to `Cn1cccc1C(=O)N1CCC2(CCCN(c3ccccc3)C2)CC1`, the Potency was > 20 µM (inactive). As for `Cc1noc(C)c1-c1nccc(NCc2cccs2)n1`, the Potency was > 20 µM (inactive). The result for `O=S(=O)(c1ccccc1)N1CCC[C@@]2(CCN(c3ccccc3)C2)C1` reads > 20 µM (inactive); that for `FC(F)(F)c1ccccc1-c1nc(N2CCNCC2)c2ccccc2n1`, > 20 µM (inactive).

On to `COCCn1c(=O)c(-c2cc(F)cc(F)c2)nc2cncnc21`, for which the Potency was > 20 µM (inactive).

Regarding `O=C(Nc1ccccc1)N1CC2(CCN(C(=O)c3ccco3)CC2)C1`, the Potency is > 20 µM (inactive). Turning to `c1nc(NCCN2CCOCC2)c2cc(-c3ccc4c(c3)OCO4)ccc2n1`, the Potency is > 20 µM (inactive). As to `Cn1cc(-c2nc3cncnc3n(C3CC3)c2=O)c2ccccc21`, the Potency was > 20 µM (inactive). In the case of `COc1ccccc1CNc1ncncc1-c1cccc(NS(C)(=O)=O)c1`, the Potency was > 20 µM (inactive). The same measure for `O=c1c(-c2cccc(F)c2)nc2cncnc2n1-c1ccccc1`: > 20 µM (inactive). For `COc1ccccc1CCn1c(=O)c(C)nc2cncnc21`, the Potency was > 20 µM (inactive).

Regarding `CC(=O)N1CCC2(CC1)CCN(C(=O)Nc1cccc(F)c1)CC2`, the Potency is > 20 µM (inactive).

As for `CCNc1ncc2nc(C)c(=O)n(CCOC)c2n1`, the Potency is > 20 µM (inactive). With `Cc1noc(C)c1C(=O)N1CCC2(CCN(Cc3nccs3)CC2)CC1`, the Potency was > 20 µM (inactive).

In the case of `CN(C)C(=O)c1ccc(-c2ccc3ncnc(NCc4cccnc4)c3c2)cc1`, the Potency was > 20 µM (inactive). The result for `COCCNc1cc(-c2ccccc2C)ncn1` reads > 20 µM (inactive). Regarding `O=C(Nc1ccccc1)N1CCC2(CC1)CCN(C(=O)c1csnn1)CC2`, the Potency was > 20 µM (inactive). The same measure for `O=S(=O)(c1ccccc1)N1CCC2(CC1)CN(Cc1nccs1)C2`: > 20 µM (inactive). The result for `O=C(c1ccco1)N1CCC[C@@]2(CCN(c3ccccn3)C2)C1` reads > 20 µM (inactive); that for `COc1ncc2nc(C)c(=O)n(C[C@H]3CCCO3)c2n1`, > 20 µM (inactive). The same measure for `CN1CCN(c2ncc3nc(-c4cccs4)c(=O)n(CCc4ccccc4)c3n2)CC1`: > 20 µM (inactive); for `O=c1c(-c2ccc(F)cc2)nc2cnc(Oc3cccc(Cl)c3)nc2n1C1CC1`: > 20 µM (inactive). With `Cc1nc2cncnc2n(-c2ccccc2)c1=O`, the Potency is > 20 µM (inactive). The same measure for `O=C(c1ccncc1)N1CCC2(CCCN(c3ccncc3)C2)CC1`: > 20 µM (inactive); for `CS(=O)(=O)Nc1cccc(-c2cncnc2NCc2cccnc2)c1`: > 20 µM (inactive).
